Source: PubChem
DT40 TDP1 no CPT – qHTS for Inhibitors of human tyrosyl-DNA phosphodiesterase 1 (TDP1): qHTS in cells in absence of CPT; DT40 Tdp1-/- hTDP1 cells, no CPT, ATP luminescence, 48 h; Potency, µM (highest dose often 46.2 µM), for the others: at the highest dose activity change, negative = growth inhibition, hits mostly inhibitors; 15% of 420,000 active; also: potency is read from the fitted curve at half-maximal effect; nearly all actives have a fitted effect of over 55% in size
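Cells were dispensed at 400 per well, compounds added by pin tool, plates incubated ≥48 hr at 37 °C, then CellTiter-Glo added for 30 min at room temperature before luminescence reading. Line: DT40 Tdp1-/- complemented with hTDP1; camptothecin omitted.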
VP16 counter – inhibits Gal4-VP16 luciferase reporter, ROR gamma counter-screen. Drosophila S2 Gal4-VP16 UAS-luciferase, luminescence, 20 h. Potency, µM (titrated, usually from 53.6 µM), for inactives: at the highest dose activity, negative = inhibition, hits mostly inhibitors. 3.5% of 310,000 active;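 also: Gal4-VP16 expression switched on by copper sulfate through the metallothionein promoter; potency is read from the fitted curve at half-maximal effect; nearly all actives have a fitted effect of over 50% in size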
DT40 TDP1 CPT – DT40-hTDP1 cell growth loss with CPT. chicken DT40 Tdp1-/-;hTDP1 cells + 20 nM CPT, ATP luminescence, 48 h. Potency, µM (series often up to 46.2 µM), inactives show at the top dose activity change, negative = growth inhibition, usual class: inhibitors. 12% of 420,000 active; also: potency is read from the fitted curve at half-maximal effect; nearly all actives have a fitted effect of over 55% in size
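Cell growth measured by CellTiter-Glo luminescence after a minimum 48 h, 37 C compound exposure with 20 nM CPT in Tdp1-knockout DT40 cells stably expressing hTDP1, seeded 400/well; qHTS titration format.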
IL1B secr inh – blocks inflammasome-driven IL-1 beta release. AID 743279. THP-1 LPS/ATP IL-1B secretion, AlphaLISA, 16 h; active compounds read low. 4.7% of 360,000 active. activity change, % at 57.5 µM; in the data active = activity change below about -50%; inconclusive = mostly about -30% to -49%
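THP-1 cells pretreated 1 hr with compounds (up to 57.5 uM final), then stimulated with LPS (250 ng/mL final) plus ATP (1.25 mM final); secreted IL-1B measured by AlphaLISA after 16 hr, decreased signal indicating inhibition.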
RORgamma inh – blocks mouse ROR gamma transcriptional activity. P51450. Drosophila S2 Gal4-RORgamma UAS-luciferase reporter, 20 h. Potency, µM (titrated, usually from 53.6 µM), inactives show at the highest dose activity change, negative = inhibition, actives largely listed as inhibitors. 5.4% of 310,000 active. AID 2551; also: potency is read from the fitted curve at half-maximal effect; nearly all actives have a fitted effect of over 60% in size
Target sequence (P51450 whole entry, looked up, the tested form may be a part): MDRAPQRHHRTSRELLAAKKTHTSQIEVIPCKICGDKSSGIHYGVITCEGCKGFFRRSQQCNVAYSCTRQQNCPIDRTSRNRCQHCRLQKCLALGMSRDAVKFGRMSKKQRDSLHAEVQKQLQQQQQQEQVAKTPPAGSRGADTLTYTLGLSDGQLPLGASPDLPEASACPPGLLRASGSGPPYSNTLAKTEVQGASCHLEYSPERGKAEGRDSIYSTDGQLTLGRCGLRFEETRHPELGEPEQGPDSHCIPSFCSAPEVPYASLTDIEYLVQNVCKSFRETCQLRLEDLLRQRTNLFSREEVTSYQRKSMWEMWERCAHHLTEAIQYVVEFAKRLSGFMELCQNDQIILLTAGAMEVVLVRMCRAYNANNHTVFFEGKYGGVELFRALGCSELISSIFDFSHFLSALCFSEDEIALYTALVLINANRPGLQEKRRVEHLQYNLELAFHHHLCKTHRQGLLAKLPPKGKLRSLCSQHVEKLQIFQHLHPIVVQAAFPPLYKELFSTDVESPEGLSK
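Read-out: Photinus luciferase luminescence; inhibitors lower reporter signal. Insect Schneider cells with Gal4-ROR gamma fusion under metallothionein promoter, UAS reporter; 700 uM final copper sulfate induction, 20 hr, ambient temperature.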
ELG1 repair inh – inhibitors of ELG1-dependent DNA repair in HEK293T cells; 2.3% of 330,000 active; Potency, µM (highest dose often 46.1 µM), inactives show at the highest dose activity change, negative = inhibition, hits mostly inhibitors; HEK293T ELG1-luciferase reporter, luminescence, 16 h; DNA damage induced by 5-fluorouridine; AID 504467; also: potency is read from the fitted curve at half-maximal effect; nearly all actives have a fitted effect of over 55% in size
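In this reporter screen, reduction of luminescence relative to DMSO vehicle indicated activity. Compounds and 5-fluorouridine were added together to 2,000 cells per well, incubated for 16 hr at 37 °C, then developed with ONE-Glo.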
Numbers without * were called inactive; ? = inconclusive; / = not tested or not shown; [ ] = remark or other dose. Sampled rows, rich in hits. Any-hit rate of the full collection: about 21%. Unless noted, calls follow the shape of the dose curve; as a rule, active = well fitted curve in the direction sought with a large enough effect; inconclusive = small, poorly fitted or top-dose-only effect, or another doubt; inactive = no such curve, though single readings can be large; an effect the other way counts as inactive or inconclusive. % is scaled to controls: 0 for no effect and ±100 for the full control effect.

SMILES | DT40 TDP1 no CPT | VP16 counter | DT40 TDP1 CPT | IL1B secr inh | RORgamma inh | ELG1 repair inh
CCOC(=O)c1cn(Cc2cccc(Cl)c2)nn1 | -5% | 2% | 1% | -3 | 25% | 7%
O=C(C[C@@H]1C[C@@H]2c3cc(NS(=O)(=O)c4ccc(F)cc4)ccc3O[C@@H]2[C@H](CO)O1)NCc1ccc(Oc2ccccc2)cc1 | ? | / | ? | -11 | / | /
CCOc1ccc(CCNS(=O)(=O)c2cc(Br)cc3c2N(C(C)=O)CC3)cc1OCC | ? | / | -27% | / | / | /
COc1ccccc1C(=O)N1CCN(C(=O)[C@H]2O[C@@H](n3cnc4c(N)ncnc43)[C@H](O)[C@@H]2O)CC1 | -2% | / | -12% | 0 | / | /
Cc1cc(-n2c(SCC(=O)Nc3ccc(F)c(F)c3)nc3n[nH]c(C)c3c2=N)ccc1Cl | 1.5µM* | ? | 2.6µM* | -6 | -44% | 0%
CCOC(=O)Nc1ccc2c(c1)C(=NNC(N)=S)c1ccccc1-2 | 3.3µM* | / | 6.5µM* | -96* | / | /
CCOc1ccc(OCC)c(NC(=O)C2CCN(c3cnccn3)CC2)c1 | 7% | -3% | 5% | ? | -23% | -7%
O=C1CC(N2CCCCC2)C(=O)N1c1ccccc1 (stereo not drawn) | ? | 20µM* | ? | 6 | 10µM* | 10%
COc1ccc(OCc2ccc(-c3nc(C#N)c(NC(C)c4ccccc4)o3)o2)cc1 (stereo not drawn) | -15% | / | -11% | / | / | /
CC(=O)N1CCc2c(sc3c2c(=O)n(-c2ccccc2)c(=O)n3CC(=O)Nc2ccccc2C)C1 | 0% | / | 18% | / | / | /
CCOc1ccc(OCCCC(=O)N2CCN(S(=O)(=O)c3ccccc3C#N)CC2)cc1 | ? | / | ? | -52* | / | ?
Cc1ccc(CNc2ncnc3sc(C(=O)N4CCC[C@H]4C(N)=O)c(C)c23)o1 | -29% | / | 0%[9.04 µM] | / | / | /
CC(=O)Nc1ccc(NC(=O)C/C(C)=N/NC(N)=S)cc1 | -11% | -2% | -4% | 19 | ? | -5%
CCn1cc(C(=O)O)c(=O)c2cnc(N3CCN(C(=S)NC(=O)c4ccc(Br)cc4)CC3)nc21 | 0% | -10% | 2% | ? | 0.56µM* | 0%
Cc1cccc2c1NC(=O)/C2=C\C(=O)c1cccs1 | 4.6µM* | ? | 4.6µM* | -122* | 7.1µM* | 20%
CCCCN1CNC(=S)N(Cc2ccccc2)C1 | 8% | 5.6µM* | -1% | -3 | 4µM* | 10%
CCn1cc(C(=O)N2CCN(c3cccc(Cl)c3)CC2)c(=O)c2cc(S(=O)(=O)N3CCCCC3)ccc21 | 1% | / | -10% | / | / | /
O=C(C[n+]1cccc(Br)c1)c1ccc(Br)cc1 | -4% | / | -9% | / | / | /
O=C1NC(=Nc2ccc3ccccc3c2)S/C1=C/c1ccco1 | ? | ? | -19% | 14 | -2% | ?
OCC1(Cc2ccccc2)CCCN(Cc2ccc(-c3ccco3)cc2)C1 (stereo not drawn) | 23µM* | 5% | ? | -84* | 2% | -7%
CCN(CC)c1ccc(C=C2SC(=S)NC2=O)cc1 | ? | / | 13µM* | 0 | / | /
Cc1ccc(S(=O)(=O)N(C)C)cc1NC(=O)C(C)N(C)CCOc1ccc(Cl)cc1 (stereo not drawn) | 29µM* | ? | ? | -7 | ? | ?
COc1ccc(CCNc2oc(COc3ccccc3)nc2C#N)cc1 | ? | 2% | ? | -9 | 19% | 12%
Cc1ccc[n+](CC(=O)Nc2ccc([N+](=O)[O-])cc2)c1 | 21µM* | ? | 10µM* | -80* | 2%[1.91 µM] | -8%
COC(=O)CCSCC(=O)Nc1ccc(S(=O)(=O)N2CCOCC2)cc1OC | 28% | -1% | -5% | 36 | -8% | 0%
SMILES | DT40 TDP1 no CPT | VP16 counter | DT40 TDP1 CPT | IL1B secr inh | RORgamma inh | ELG1 repair inh
Cc1nc2c(C#N)c(-c3ccc(Cl)cc3)ccn2n1 | 12% | -4% | -30% | -4 | 45% | 15%
COc1ccc(C(=O)Nc2ccc3ccccc3n2)c(OC)c1OC | ? | 10µM* | ? | -76* | 8.9µM* | ?
CCNC1CCC(Nc2ccnc3cc(Cl)ccc23)CC1 (stereo not drawn) | 9.2µM* | / | 18µM* | -98* | / | /
COc1ccc(N2CCN(C(=O)c3ccc(N4C(=O)NC5CC4(C)Oc4ccccc45)cc3)CC2)cc1 (stereo not drawn) | ? | -10% | 29µM* | ? | ? | ?
CC(Oc1ccc(Br)cc1)C(=O)N(Cc1ccccc1)c1c(N)n(Cc2ccccc2)c(=O)[nH]c1=O (stereo not drawn) | 21µM* | / | 23µM* | ? | / | /
COC(=O)Nc1ccc(S(=O)(=O)N2CCN(C)CC2)cc1 | -11% | -9% | 3% | 14 | -9% | -2%
CC(C)NC(=O)N1CC[C@@]2(CCCN(S(=O)(=O)c3ccccc3)C2)C1 | -14% | -1% | 14% | / | 4% | /
O=C(c1ccc2c(=O)n(-c3ccccc3)c(=S)[nH]c2c1)N1CCN(c2ccccc2)CC1 | 12µM* | / | 15µM* | 24 | / | ?
CC1CCN(S(=O)(=O)c2ccc3c(c2)oc(=O)n3CC(=O)O)CC1 | -9% | / | -5% | / | / | /
